Source: the supplement of paper PMC12632987
Whole data set: some 2,300 sequences, median “median log2 fold change of GCK-ALFA target abundance (FLAG IP / Myc IP barcode read proportion)” near 0.095, cut for the lowest 2% near -0.47. Many of the other results were omitted from the sample, so the lowest values are more common in it than they were.

B1: LC3A_23_609 (protein)
chain: MYLIDFEVDLIGEPEEIEKIEKELLEALEEFLEENKDKIVDYEIEVEREELEDGRTYLSIRLKILIDGTREEAEALANEITTIASEIAPDAVISVEVEEV
B2: LC3A_147_509 (protein)
chain: YIVEIDIDLLVKNKVEEVKEKFKEIVEELKKKGYEVELEIEEEKIDENTYYVKVKITIKAETKEEAEEAANLTLDLLDKLEEELKEDILGSLISVEITEA
B3: LC3A_free_39_2183 (protein)
chain: SSEETKKLKEELLKLAEEEGEETKELAEKLIELIGEELERIKRLLELMKKLKEAGVDLKEALKEALELAEELKKKGKSKEEIAEAVLELMQDKYNLIPID
B4: LC3A_free_26_2149 (protein)
chain: DEFIDIVELDKAIDLLEELLKLLEENELASEEEKKLAKEALEEAKKETLESLKKALKLVEELLKLLKKNEKLPEETKKKLIKLAEEAIKHIKENIKIMES
B5: LC3A_3_1540 (protein)
chain: MDAAVAAALARLRAAGASAATLAAFEAAVAALRERGYDAALETLIAETDRLLGLSDALLLAFFEEVLELVETEDIDEEELIARIREIARTTLSEAEIEEL
B6: LC3A_28_1107 (protein)
chain: SSVDEENAKALAEAEKAAAAGEPAVITITVKSTDTQEDIDKKIETMEKIAEILKDVKDAAIIIDLDGEIPQEYLDKLADKGEEIEKKYPNITVIIALDEE
B7: LC3A_3_1662 (protein)
chain: AEELIEETLAWLREQGRSEETLEAAREAMTALKEKGYYEALETFAELLRELADLSDELLLELAEEVLELVETSDLDEESMTEEIREIARTIRSEAEIEEL
B8: LC3A_132_248 (protein)
chain: SEEELKEALEELKEILEKIVEALKNGEDPLPLIVELEEKALEIAEKLSLEETEELIDEAKEYAEELFEEELDPNDEEARRTLDIIEMLLDGVLIEKELKS
B9: LC3A_132_247 (protein)
chain: SEEELEKALEELKEILEKIVELLKAGKDPLPQIVKLEELAREIAKKLSLEETEKLVDEAIEYAEELFEKELDPNDEEARRTLDIIEMSLEGVLIEKELES
B10: LC3A_132_246 (protein)
chain: SEEEYKKALAELKEIIDKIVELLKEGKDPLPAIVELEEKAREIAEKLSLEETEKLVEETIEYAEKRFEEELDPNDEEARRTLDIIEMLLEGVLIEKELRS
B11: LC3A_28_830 (protein)
chain: SKIEERIAKFKAEAEAAKASQEPATLTITVTSEDTVEEAKKIAEAMKEEAEKLKDVPDIGIVIDTDGKIDPEVLKILTDTADEIEEKYPNVTVIIALPEE
B12: LC3A_23_622 (protein)
chain: MYKVTVEADTIATPEEAEKYIKLVKEKVEEIKEKYKDKIEEVKLEIEREELPDGTVYLHITVTIIVKDDEELAQKLKNELVDFFDKNIPNGVISYEIEKL
B13: LC3A_free_46_2410 (protein)
chain: YVAEIDVDALAETKEKAEEFAKKIEEAAKEIAKEYGIEVEIEVKISKDEDGTYFVEIEITLEAETKETLEKAVNELIDKIEEIAEELGVSIIISYEISEA
B14: LC3A_28_1055 (protein)
chain: SAVEEQIKKALEEAKELAAKGEEALIEIEIEEDDTEEDVEKKLKTIEEIAEINKDLPSTSIIVNVNNKNKEEVTKKFADLGDELEKKYPNVTVIIALSEE
B15: LC3A_28_1327 (protein)
chain: SELEEQLEKQRKEALELAEKGEDVLIEVTITPETTLEEAEELMEKLRELVKEVAPKVKVSIVVDVEGGVSQEVIDAIAEKADEIEKEYPNATVIIALDED
B16: LC3A_free_39_2199 (protein)
chain: SEEEEEEAEEEILELAEEEGEEALEAAEELLEELEGNLELVEAVLEQVKRAKEEGADVLELLKRLLELVRKLQEEGKSEEEIIEAIEEEADVIINLIPID
B17: LC3A_28_1010 (protein)
chain: MSVVEETKKEAEKALEEAKKGNDAYLEIKITKDTTLEEVKEIGKIIEETAKKISEIENVKLYIVVDDDSNEEKHNIILDKLDEIEKKYPNVSSIVAYTDE
B18: LC3A_3_1354 (protein)
chain: SEELIEEQIERLREAGFSEEVLEAARAAFEGLAAQGHEEGIELLTEALLKHKDAPEEKKLRVLNNLLAEVQANPNLTQEEVEELVKLADLDLAIEELDEE
B19: LC3A_132_313 (protein)
chain: SEKKYEEIKKKLEELLKEAEKNINDKEKVEELLKEIRKLLEEAEKELSPEQVKELYDFVADRLYKLSLKADEAGKEDVSLLLDAAAIEAASKALKAEKKI
B20: LC3A_28_1162 (protein)
chain: SAIEESIKAAFEELEKAIKEGKNGVITLKVPGDATEEDIERLIKALEEIAKKAEEHGINGILIDVDGGVKQEHIDRLAKAAEEIEKKYPKVTIIIALSDE
B21: LC3A_free_46_2347 (protein)
chain: YKAEIDIDLLAEDEETLKKAVEEIVEAAKKIAKKYNLKVNIEVEIEKLEDGSYYARIKITLEGETKEDVEAAVNELIDEIDKIAKKYNVAAIISYEIIKT
B22: LC3A_free_46_2352 (protein)
chain: VEAKIEIDLLADDKEKLEKAVEEIIKKIKEIAKKYGLEVEINYEISKLEDGSYYAKIEITLKGEDLEDVKKAVNELINEIEEIAEKYGVSAVISYEIEDV
B23: LC3A_free_0_2121 (protein)
chain: KKTVVELVVILDEKTSEEKAKEAYEELKEKAEELAEENGWEVEVKLDKVDGRHIITVTLTSDEPDIDKGLELERKLSEIAEEIAKKLGLDATIYSSVYLE
B24: LC3A_free_8_2531 (protein)
chain: NVQEMVDLALKELDKLEKIAVEKAKELGLSRTDILELELVIGSAKIDIIEASDKSVEEIYKLFKEELKEILEEAKKYGEELYKEVEKKAKEALKKMEEAK
B25: LC3A_28_1140 (protein)
chain: SALVEAAKAQIEADAEADKDEPEVLLRVTITSEMTVEQAREIMDHVEEVVEKLKDKEKIYIVVDATEPISQEVLDEIVERLEEIEKKYPNVSSIIALPED
B26: LC3A_28_1037 (protein)
chain: DELRRRAEEAVKEAEEQAKKGEEAVVTIKVGKLPTEEAKRIVREALERLIKISKKYGNVKISVVIDVDGDQELVDAIIDVAEEAEKKNPNLTVIIALSEE
B27: LC3A_23_605 (protein)
chain: MYKVEVIVDFIDKPEEAEKKVEELLKKVEELLKKHKDIVKDYEIKVTREALPDGTTYVEVEITIIIDGTKEEAEEIRNELESIASETLPNGVISSEVEEL
B28: LC3A_59_2035 (protein)
chain: SAEAEAAAARVRERGPSVDVVAEVFREVLEKNGLDPELARDLVAALVAVLVEAGLITAEEGAAIRAEADAAIDRLTDVDELVSELRVIILDALLKKNELE
B29: LC3A_141_361 (protein)
chain: ATKKETFTLTAKTEEEAIEVAEKIKEKIREFMEKTGAKEVKVTVTITAYNKKTGEVKTETIVETVTPENLDLFEEGLLIELLSYFEKGADEVKVTVTIES

target: MAP1LC3A, Q9H492; test: median log2 fold change of GCK-ALFA target abundance (FLAG IP / Myc IP barcode read proportion) (log2 ratio); each designed protein is fused to an ALFA-tag nanobody in HEK293 cells to bring the named protein to FLAG-tagged glucokinase (GCK); Myc marks an untargeted standard; higher = target protein stabilised (more abundant); details: target protein: 3xFLAG-MCP-GCK-ALFA reporter; HEK293 landing pad (RPLP)
Protocol: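 LABEL-seq trans screen in HEK293 landing-pad cells. Each de novo designed 100-aa effector handle, binding the indicated effector (E3 ligase, DUB or autophagy protein), is fused to a constant NbALFA target handle and induced with 2 ug/mL doxycycline. A FLAG-MCP-GCK-ALFA target and a Myc-MCP standard reporter were transfected, and after 48 h circRNA barcodes were recovered by anti-FLAG and anti-Myc IP and sequenced. The value is the median across barcodes (at least 3 per design) of log2(FLAG/Myc read-proportion ratio), with the two transfection replicates pooled. Negative values mean degradation and positive values mean stabilisation of the target.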

Binder	median log2 fold change
B1	-0.664
B2	-0.0549
B3	0.066
B4	-0.0408
B5	0.222
B6	0.154
B7	-0.0559
B8	-0.698
B9	-0.371
B10	-0.415
B11	0.132
B12	-0.561
B13	0.0318
B14	0.0494
B15	-0.563
B16	0.103
B17	-0.515
B18	0.184
B19	-0.171
B20	-0.0306
B21	-0.556
B22	0.204
B23	0.00278
B24	-0.0124
B25	-0.0164
B26	-0.36
B27	-0.868
B28	0.256
B29	-0.0634
